Assay results from PubChem BioAssay (EPA / NIEHS).
Where “and” joins values, the source holds several entries; their conditions need not be identical. Equal values may be shown once. Results filed as inconclusive are left out. Calls of active or inactive are those of the source. The calls were made as follows, unless noted: active = hit-call score of the fitted dose curve at least 0.9, where 1 is the maximum; inactive = score below 0.9.

How the values were obtained:
[1] = ATG_PBREM_CIS: Attagene CIS-FACTORIAL HepG2 Assay for human Phenobarbital-responsive Enhancer Module (PBREM) (AID 2282955); conditions: HepG2 PBREM cis-reporter, Attagene multiplexed transcription; actives raise or lower the signal
Method in brief: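 After a 24 h incubation with test chemical, transfected HepG2 cells yield total RNA; reporter-specific RT-PCR products are fluorescently labelled, HpaI-digested and resolved by capillary electrophoresis against ROX size standards.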

[2] = target: Paired box protein Pax-6 (Homo sapiens) (UniProt P26367); assay: ATG_Pax6_CIS: Attagene CIS-FACTORIAL HepG2 Assay for human Paired Box 6 (PAX6) (AID 2282956); conditions: HepG2 CIS-FACTORIAL PAX6 reporter transcription, RNA readout; actives raise or lower the signal
Sequence of Paired box protein Pax-6 (Homo sapiens) (P26367 whole entry, looked up): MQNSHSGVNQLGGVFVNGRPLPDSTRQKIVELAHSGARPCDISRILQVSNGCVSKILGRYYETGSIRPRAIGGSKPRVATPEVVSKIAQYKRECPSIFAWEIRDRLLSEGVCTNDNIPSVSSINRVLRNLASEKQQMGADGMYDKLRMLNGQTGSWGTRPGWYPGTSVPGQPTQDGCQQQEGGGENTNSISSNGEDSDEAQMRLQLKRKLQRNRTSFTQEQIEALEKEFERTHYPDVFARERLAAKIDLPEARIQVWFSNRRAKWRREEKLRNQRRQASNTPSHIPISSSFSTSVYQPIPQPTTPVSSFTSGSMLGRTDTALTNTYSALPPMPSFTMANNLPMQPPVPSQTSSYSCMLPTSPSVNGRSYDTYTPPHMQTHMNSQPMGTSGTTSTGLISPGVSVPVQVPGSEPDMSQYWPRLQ
Method in brief: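 Fluorescent RT-PCR products separated by capillary electrophoresis report PAX6-linked promoter mRNA in HepG2 cells 24 h post-dose. Curves fitted bidirectionally, DMSO as negative control.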

[3] = ATG_PXRE_CIS: Attagene CIS-FACTORIAL HepG2 Assay for human Pregnane X Receptor Element (PXRE) (AID 2282957); conditions: HepG2 Attagene CIS-FACTORIAL PXRE reporter, mRNA; actives raise or lower the signal
Method in brief: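 Reporter transcripts under endogenous PXR-responsive cis-regulation quantified from total RNA of transfected HepG2 cells 24 h post-dosing, via RT-PCR with fluorescent primer extension and capillary electrophoresis. Gain or loss of signal fitted against DMSO baseline.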

[4] = ATG_RORE_CIS: Attagene CIS-FACTORIAL HepG2 Assay for human RAR-related Orphan Receptor Element (RORE) (AID 2282959); conditions: HepG2 Attagene cis-factorial RORE reporter, mRNA; actives raise or lower the signal
Method in brief: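 Fluorescence intensity of reporter-specific cDNA fragments, separated by capillary electrophoresis, gives the signal. Source: HepG2 liver cells transiently transfected with cis-element reporters and exposed 24 h; DMSO-normalized bidirectional fit.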

[5] = ATG_Sox_CIS: Attagene CIS-FACTORIAL HepG2 Assay for human SRY-box transcription factor (SOX) (AID 2282960); conditions: HepG2 Attagene cis-factorial SOX reporter, mRNA; actives raise or lower the signal
Method in brief: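 After 24 h of chemical treatment, transfected HepG2 reporter cells are lysed for total RNA. Transcript levels come from RT-PCR with labelled primer extension and capillary electrophoresis, analysed bidirectionally versus DMSO.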

[6] = target: Transcription factor Sp1 (Homo sapiens) (UniProt P08047); assay: ATG_Sp1_CIS: Attagene CIS-FACTORIAL HepG2 Assay for human Specificity Protein 1 (Sp1) (AID 2282961); conditions: HepG2 Sp1 cis-reporter transcription, actives raise or lower the signal
Sequence of Transcription factor Sp1 (Homo sapiens) (P08047 whole entry, looked up): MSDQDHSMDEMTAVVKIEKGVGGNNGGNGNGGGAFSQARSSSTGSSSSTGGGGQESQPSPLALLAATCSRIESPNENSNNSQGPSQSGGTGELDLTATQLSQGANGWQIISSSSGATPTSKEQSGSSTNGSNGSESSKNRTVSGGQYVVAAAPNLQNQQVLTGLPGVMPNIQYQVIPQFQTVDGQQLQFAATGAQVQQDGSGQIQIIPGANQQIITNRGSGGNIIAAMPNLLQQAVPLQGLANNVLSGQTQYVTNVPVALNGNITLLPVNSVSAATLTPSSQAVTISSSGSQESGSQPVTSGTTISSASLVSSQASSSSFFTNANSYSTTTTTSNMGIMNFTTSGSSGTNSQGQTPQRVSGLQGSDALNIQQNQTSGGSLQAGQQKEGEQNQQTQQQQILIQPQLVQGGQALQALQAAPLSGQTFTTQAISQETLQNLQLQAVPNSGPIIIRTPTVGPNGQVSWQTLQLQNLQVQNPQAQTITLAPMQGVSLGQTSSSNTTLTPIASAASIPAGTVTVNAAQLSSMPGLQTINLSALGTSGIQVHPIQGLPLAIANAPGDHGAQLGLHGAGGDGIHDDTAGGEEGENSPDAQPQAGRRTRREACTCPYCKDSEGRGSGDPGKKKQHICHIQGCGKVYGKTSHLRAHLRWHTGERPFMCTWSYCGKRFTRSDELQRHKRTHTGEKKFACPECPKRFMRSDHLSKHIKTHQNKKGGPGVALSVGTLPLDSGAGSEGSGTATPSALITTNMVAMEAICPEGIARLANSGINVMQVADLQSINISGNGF
Method in brief: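 Sp1-driven reporter mRNA, read as capillary electrophoresis fluorescence after RT-PCR, in transiently transfected HepG2 cells dosed for 24 h; signal change in either direction relative to DMSO.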

[7] = ATG_SREBP_CIS: Attagene CIS-FACTORIAL HepG2 Assay for human Sterol Regulatory Element Binding (SREBP) (AID 2282962); conditions: HepG2 Attagene cis-factorial SREBP reporter, mRNA; actives raise or lower the signal
Method in brief: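 Endogenous factor activity is measured in HepG2 through multiplexed reporter units under cis-element control. Following a 24 h incubation, reporter transcripts are reverse-transcribed, PCR-amplified and sized by capillary electrophoresis; activity is fitted in both directions relative to DMSO.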

[8] = target: Signal transducer and activator of transcription 3 (Homo sapiens) (UniProt P40763); assay: ATG_STAT3_CIS: Attagene CIS-FACTORIAL HepG2 Assay for human Signal Transducer and Activator of Transcription 3 (STAT3) (AID 2282963); conditions: HepG2, Attagene cis-factorial STAT3 reporter transcription; actives raise or lower the signal
Sequence of Signal transducer and activator of transcription 3 (Homo sapiens) (P40763 whole entry, looked up): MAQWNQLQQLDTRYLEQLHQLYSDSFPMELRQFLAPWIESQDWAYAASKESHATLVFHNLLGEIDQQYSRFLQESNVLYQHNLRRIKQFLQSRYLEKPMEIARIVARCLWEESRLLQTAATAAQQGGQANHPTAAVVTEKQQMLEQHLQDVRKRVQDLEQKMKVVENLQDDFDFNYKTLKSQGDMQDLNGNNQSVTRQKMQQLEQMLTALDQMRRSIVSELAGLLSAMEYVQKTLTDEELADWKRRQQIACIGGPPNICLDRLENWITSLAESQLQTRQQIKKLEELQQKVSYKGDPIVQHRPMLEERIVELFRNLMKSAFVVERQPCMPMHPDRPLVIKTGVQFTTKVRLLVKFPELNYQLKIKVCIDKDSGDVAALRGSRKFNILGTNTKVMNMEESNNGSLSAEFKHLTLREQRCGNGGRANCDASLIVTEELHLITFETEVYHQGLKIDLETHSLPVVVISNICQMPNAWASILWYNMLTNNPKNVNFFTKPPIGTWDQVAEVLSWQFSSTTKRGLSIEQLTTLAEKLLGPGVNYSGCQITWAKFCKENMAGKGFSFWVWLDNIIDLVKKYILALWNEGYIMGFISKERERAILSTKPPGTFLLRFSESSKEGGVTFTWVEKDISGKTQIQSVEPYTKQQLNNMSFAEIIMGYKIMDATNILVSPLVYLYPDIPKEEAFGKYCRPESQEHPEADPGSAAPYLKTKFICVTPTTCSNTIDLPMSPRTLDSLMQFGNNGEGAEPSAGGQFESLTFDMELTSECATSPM
Method in brief: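 HepG2, MRTU-transfected, 24 h dosing. RNA → RT → PCR → FAM label → HpaI → CE. Bidirectional fit vs DMSO.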

[9] = ATG_TA_CIS: Attagene CIS-FACTORIAL HepG2 Assay for human TA Basal Promoter (AID 2282964); conditions: HepG2 Attagene CIS-factorial TA basal promoter reporter; actives raise or lower the signal
Method in brief: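 Steps: transfect HepG2 with MRTUs; dose 24 h; isolate RNA, DNase-treat, reverse-transcribe; PCR and FAM-label reporter cDNA; digest with HpaI 2h at 37 C; run capillary electrophoresis. Activity fitted both directions against DMSO.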

[10] = ATG_TCF_b_cat_CIS: Attagene CIS-FACTORIAL HepG2 Assay for human T-Cell-Factor with beta-catenin (TCF/b-cat) (AID 2282965); conditions: HepG2 TCF/beta-catenin cis-reporter transcription, actives raise or lower the signal
Method in brief: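 Using capillary electrophoresis as the read-out, labelled reporter cDNA fragments from transiently transfected HepG2 were sized and quantified. Exposure lasted 24 hours; activity in either direction was referenced to DMSO.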

[11] = ATG_TAL_CIS: Attagene CIS-FACTORIAL HepG2 Assay for human TAL Basal Promoter (AID 2282966); conditions: HepG2 Attagene cis-factorial TAL promoter reporter; actives raise or lower the signal;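 also: background control endpoint measuring basal TAL promoter reporter mRNA not a specific factor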
Method in brief: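 Background-control endpoint: basal TAL promoter reporter transcripts in transiently transfected HepG2, measured 24 h after dosing. Read-out by RT-PCR with fluorescent primer extension and capillary electrophoresis; gain or loss of signal fitted relative to DMSO.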

[12] = ATG_TGFb_CIS: Attagene CIS-FACTORIAL HepG2 Assay for human Transforming Growth Factor (TGF) (AID 2282967); conditions: HepG2 Attagene CIS TGFb reporter, mRNA transcription; actives raise or lower the signal
Method in brief: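 Cells were dosed for 24 hours, after which total RNA was reverse-transcribed and reporter sequences amplified, labeled and sized by capillary electrophoresis. Activity was fitted in both directions against DMSO.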

[13] = target: Nuclear receptor subfamily 1 group I member 3 (Homo sapiens) (UniProt Q14994); assay: ATG_CAR_TRANS: Attagene TRANS-FACTORIAL HepG2 Assay for human Constitutive Androstane Receptor (CAR) (AID 2282969; active = hit-call score of the fitted dose curve at least 0.9, where 1 is the maximum;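 also: activators raise reporter mRNA above DMSO so AC50 marks induction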); conditions: HepG2 Attagene TRANS-FACTORIAL CAR reporter
Sequence of Nuclear receptor subfamily 1 group I member 3 (Homo sapiens) (Q14994 whole entry, looked up, the tested form may be a part): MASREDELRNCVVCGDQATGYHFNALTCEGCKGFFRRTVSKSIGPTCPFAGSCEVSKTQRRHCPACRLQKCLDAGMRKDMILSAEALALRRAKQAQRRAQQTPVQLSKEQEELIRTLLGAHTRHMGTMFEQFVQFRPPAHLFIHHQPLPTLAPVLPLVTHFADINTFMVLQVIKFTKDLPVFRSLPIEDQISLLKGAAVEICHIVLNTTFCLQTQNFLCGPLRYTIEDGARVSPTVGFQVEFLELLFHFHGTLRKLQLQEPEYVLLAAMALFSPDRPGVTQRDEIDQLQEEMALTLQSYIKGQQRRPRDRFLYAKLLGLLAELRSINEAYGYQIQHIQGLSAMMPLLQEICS
Method in brief: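 Steps: transient transfection of HepG2 with multiple GAL4-UAS reporter units; 24 h compound incubation; RNA isolation, RT-PCR, 6-FAM primer extension, HpaI digest; capillary electrophoresis. Gain-of-signal relative to DMSO negative control.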

[14] = target: Estrogen receptor (Homo sapiens) (UniProt P03372); assay: ATG_ERa_TRANS: Attagene TRANS-FACTORIAL HepG2 Assay for human Estrogen Receptor alpha (ERa) (AID 2282970; active = hit-call score of the fitted dose curve at least 0.9, where 1 is the maximum); conditions: HepG2 Attagene TRANS ERa GAL4 reporter, mRNA
Sequence of Estrogen receptor (Homo sapiens) (P03372 whole entry, looked up, the tested form may be a part): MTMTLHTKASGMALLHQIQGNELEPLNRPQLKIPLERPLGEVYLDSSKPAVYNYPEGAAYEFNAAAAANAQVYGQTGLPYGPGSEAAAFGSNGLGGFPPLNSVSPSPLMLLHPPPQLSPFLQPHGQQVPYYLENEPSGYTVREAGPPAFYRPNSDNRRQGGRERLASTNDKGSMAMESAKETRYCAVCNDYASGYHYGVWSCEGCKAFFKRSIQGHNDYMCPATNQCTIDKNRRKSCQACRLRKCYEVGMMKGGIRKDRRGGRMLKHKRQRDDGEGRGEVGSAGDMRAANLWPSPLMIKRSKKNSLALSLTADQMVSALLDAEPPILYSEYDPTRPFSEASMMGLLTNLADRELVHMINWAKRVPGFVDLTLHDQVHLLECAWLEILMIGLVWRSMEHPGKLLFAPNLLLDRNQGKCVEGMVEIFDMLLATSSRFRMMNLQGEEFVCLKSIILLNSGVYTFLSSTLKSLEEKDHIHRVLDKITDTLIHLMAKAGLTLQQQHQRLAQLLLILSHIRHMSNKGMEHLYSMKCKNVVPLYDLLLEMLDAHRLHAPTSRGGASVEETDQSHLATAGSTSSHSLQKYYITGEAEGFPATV
Method in brief: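 Reporter transcripts were measured 24 h after dosing by RT-PCR with fluorescent primer extension and capillary electrophoresis. The system is transiently transfected HepG2 expressing exogenous NR-Gal4 chimeras driving GAL4-UAS reporters; DMSO is the baseline.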

[15] = target: X-box-binding protein 1 (Homo sapiens) (UniProt P17861); assay: ATG_Xbp1_CIS: Attagene CIS-FACTORIAL HepG2 Assay for human X-box Binding Protein 1 (XBP1) (AID 2282972); conditions: HepG2 XBP1 cis-element reporter, Attagene multiplex; actives raise or lower the signal
Sequence of X-box-binding protein 1 (Homo sapiens) (P17861 whole entry, looked up): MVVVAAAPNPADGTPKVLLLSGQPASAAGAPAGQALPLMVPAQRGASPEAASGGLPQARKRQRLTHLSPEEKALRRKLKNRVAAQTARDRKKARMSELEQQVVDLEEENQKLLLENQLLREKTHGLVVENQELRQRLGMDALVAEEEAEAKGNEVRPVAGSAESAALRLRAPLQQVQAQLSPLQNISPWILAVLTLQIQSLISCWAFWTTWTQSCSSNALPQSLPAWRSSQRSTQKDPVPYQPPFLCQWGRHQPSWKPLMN
Method in brief: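 Multiplexed cis-reporter readout in transfected HepG2 liver cells. Exposure lasted 24 hours. Activity in either direction was fitted against DMSO as negative control and baseline.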

[16] = ATG_PPRE_CIS: Attagene CIS-FACTORIAL HepG2 Assay for human Peroxisome Proliferator-activated Response Element (PPRE) (AID 2282958); conditions: HepG2 PPRE cis-element reporter, Attagene transcription factor profiling; actives raise or lower the signal
Method in brief: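 Multiplexed reporter transcription units under cis-regulatory promoters were transfected into HepG2 cells to capture endogenous factor activity. A 24 h incubation preceded RNA isolation and fluorescent RT-PCR fragment analysis.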

[17] = ATG_M_19_TRANS: Attagene TRANS-FACTORIAL HepG2 Assay for M19 Transcription Factor (Internal Marker) (AID 2282974; active = hit-call score of the fitted dose curve at least 0.9, where 1 is the maximum); conditions: HepG2 Attagene TRANS-FACTORIAL M19 internal marker reporter
Method in brief: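 Measured here: internal-marker reporter transcript from HepG2 cells transfected with MRTUs, harvested at 24 h. cDNA PCR products were 6-FAM labelled by primer extension, cut with HpaI for 2 h at 37 C, and resolved by CE.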

[18] = target: Estrogen-related receptor gamma (Homo sapiens) (UniProt P62508); assay: ATG_ERRg_TRANS: Attagene TRANS-FACTORIAL HepG2 Assay for human Estrogen-Related Receptor gamma (ERRg) (AID 2282977; active = hit-call score of the fitted dose curve at least 0.9, where 1 is the maximum;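 also: hits increase reporter signal over DMSO so potencies reflect activators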); conditions: HepG2 Attagene TRANS reporter, ERRg transactivation
Sequence of Estrogen-related receptor gamma (Homo sapiens) (P62508 whole entry, looked up, the tested form may be a part): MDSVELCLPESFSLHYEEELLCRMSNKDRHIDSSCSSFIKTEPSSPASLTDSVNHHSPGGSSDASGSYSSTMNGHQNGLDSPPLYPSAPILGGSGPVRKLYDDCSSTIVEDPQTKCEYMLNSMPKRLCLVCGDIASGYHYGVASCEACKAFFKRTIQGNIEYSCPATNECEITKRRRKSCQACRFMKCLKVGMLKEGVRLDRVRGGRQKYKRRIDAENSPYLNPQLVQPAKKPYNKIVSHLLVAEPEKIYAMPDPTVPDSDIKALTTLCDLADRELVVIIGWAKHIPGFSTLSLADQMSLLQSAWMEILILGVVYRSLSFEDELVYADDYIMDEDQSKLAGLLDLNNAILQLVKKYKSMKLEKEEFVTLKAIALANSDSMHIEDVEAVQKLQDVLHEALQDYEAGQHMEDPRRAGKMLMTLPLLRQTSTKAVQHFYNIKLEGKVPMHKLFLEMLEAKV
Method in brief: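 Exogenous NR-Gal4 chimera activity measured as reporter transcript induction after 24 h in transiently transfected HepG2 cells. RNA reverse-transcribed, PCR-amplified, 6-FAM-labelled and resolved by capillary electrophoresis; increase over DMSO baseline.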

Measured: AC50

CCCCNC(=O)n1c(NC(=O)OC)nc2ccccc21
inactive: [1] | [2] | [3] | [4] | [5] | [6] | [7] | [8] | [9] | [10] | [11] | [12] | [13] | [14] | [15]

COC(=O)C(C)Oc1ccc(Oc2ccc(Cl)cc2Cl)cc1 (stereo not given)
inactive: [1] | [2] | [4] | [5] | [6] | [7] | [8] | [9] | [10] | [11] | [12] | [13] | [15] | [17] | [18]
active: [3] 23 µM and 16.9 µM and 22 µM | [16] 18.7 µM and 11 µM and 23 µM

C#CCOS(=O)OC1CCCCC1Oc1ccc(C(C)(C)C)cc1 (stereo not given)
inactive: [2] | [16] | [6] | [7] | [8] | [9] | [10] | [11] | [12] | [13] | [14] | [15] | [18]
active: [1] 1390 nM | [3] 661 nM | [4] 2400 nM | [5] 4220 nM

C=CCC1=C(C)[C@@H](OC(=O)[C@@H]2[C@@H](C=C(C)C)C2(C)C)CC1=O
active: [1] 5590 nM | [3] 965 nM
inactive: [2] | [4] | [5] | [6] | [7] | [8] | [9] | [10] | [11] | [12] | [13] | [14] | [15] | [18]
